Key:
Format in all cases: functional
Plasmodium falciparum [1] = assay: GSK_TCMDC: Inhibition of Plasmodium falciparum 3D7 in whole red blood cells, using parasite LDH activity as an index of growth. Test compounds present at 2uM
Plasmodium falciparum [2] = assay: GSK_TCMDC: Inhibition of Plasmodium falciparum Dd2 in whole red blood cells, using parasite LDH activity as an index of growth. Test compounds present at 2uM
HepG2 = assay: GSK_TCMDC: Percent inhibition of human HepG2 cell line. Test compounds present at 10uM.

Compound | Inhibition (Plasmodium falciparum [1]) [%] | Inhibition (Plasmodium falciparum [2]) [%] | Inhibition (HepG2) [%]
Cc1ccccc1C1CCN(c2ccc(NC(=O)c3ccc(Cl)nc3)cc2)CC1.O=C(O)C(F)(F)F | 92 | 82 | 43
CCCc1ccc(Nc2nc(C)cc(N(CC)CCCN3CCCCC3)n2)cc1.O=C(O)C(F)(F)F | 100 | 95 | 48
CN1CCC(Oc2ccc(CN3CC[C@H](NC(=O)c4ccc(F)c(F)c4)C3)c3ccccc23)C1.O=C(O)C(F)(F)F (stereo not given in full) | 91 | 27 | 20
Cn1cccc1CCNCc1ccc(-c2cccc(-c3nc4cc(F)ccc4[nH]3)c2)cc1.O=C(O)C(F)(F)F | 93 | 43 | 0
Fc1ccc(CN2CCN(c3ncnc4cc(-c5ccccc5)sc34)CC2)cc1 | 82 | 82 | 7
CC(=O)Nc1cccc(C(=O)Nc2ccc(-c3cccc(-c4nc5cc(C(F)(F)F)ccc5[nH]4)c3)cc2)c1 | 100 | 85 | 81
COc1cc(C)nc2ccc(NC(=O)Nc3cccc4ccccc34)cc12 | 91 | 48 | 27
CN(C(=O)C(C)(C)Oc1ccc(Cl)cc1)C1CCN(CCCCCNC(=O)/C=C/c2ccc(Cl)c(Cl)c2)CC1 | 96 | 26 | 86
Fc1ccc2[nH]c(-c3ccc(-c4ccc(CNCCc5cccnc5)cc4)s3)nc2c1.O=C(O)C(F)(F)F | 100 | 99 | 40
CCC(C)c1ccc(O)c(NC(=O)c2cncc(Br)c2)c1 (stereo not given) | 100 | 16 | 0
Cl.Oc1cc(Nc2ccnc3ccc(I)cc23)c(F)cc1Cl | 95 | 13 | 20
O=C(NCCCCN1CCN(CC=Cc2ccccc2)CC1)c1ccc(NC(=O)c2cc(Cl)cc(Cl)c2)cc1 | 100 | 63 | 26
CN(C)C(=O)CC(=O)NCc1c(Cl)cccc1Cl | 95 | 2 | 2
Cc1cccc2nc(-c3cccc(-c4cccc(NC(=O)Nc5ccc(F)c(F)c5F)c4)c3)[nH]c12 | 100 | 99 | 32
CC(=O)Nc1ccc(S(=O)(=O)Nc2ccc(Nc3nc(C)cc(N4CCCCC4)n3)cc2)cc1 | 89 | 54 | 23
CC(C)(C)c1ccc(OCC(=O)NC2CCN(c3ccnc4cc(Cl)ccc34)C2)cc1.O=C(O)C(F)(F)F (stereo not given) | 98 | 100 | 17
CN1CCCN(Cc2ccc(-c3cccc(NC(=O)c4ccc(Cl)cc4)c3)cc2)CC1.O=C(O)C(F)(F)F | 98 | 50 | 34
CCc1cn2c3c(cc(C(=O)N[C@@H](Cc4ccccc4)[C@H](O)CNC4CCCC4)cc13)N(C)S(=O)(=O)CC2 | 100 | 99 | 6
COc1ccc2nccc([C@@H](O)CN3CCC(NC(=O)C(c4cccs4)N4CCN(c5ccc(F)cc5)CC4)CC3)c2c1 (stereo not given in full) | 97 | 45 | 9
CCc1ccc(NC(=O)N(CCCn2ccnc2)Cc2csc(-c3ccc(CNCc4ccccc4)cc3)n2)cc1.O=C(O)C(F)(F)F | 100 | 39 | 9

Compound | Inhibition (Plasmodium falciparum [1]) [%] | Inhibition (Plasmodium falciparum [2]) [%] | Inhibition (HepG2) [%]
Br.Cc1cccc2c(CON3C(N)=NC(N)=NC3(C)C)cccc12 | 94 | 94 | 64
CCNc1cc(C(=O)N[C@@H](Cc2ccccc2)[C@H](O)CNC2CCC(C)(C)C2)cc(N2CCCCS2(=O)=O)c1.Cl (stereo not given in full) | 96 | 98 | 3
CCNC(C)(C)CN(Cc1ccc(-c2ccc(C(F)(F)F)cc2)cc1)C(=O)Cn1c(CCc2cccc(F)c2F)nc(=O)c2ccccc21.O=C(O)C(O)C(O)C(=O)O | 97 | 70 | 47
O=C(Nc1ccc(S(=O)(=O)N2CCCCC2)cc1)c1cc(-c2ccccc2O)n[nH]1 | 94 | 81 | 13
Cc1ccc2c(Cc3cnc(N)nc3N)cc(C)c(N)c2n1.Cl | 91 | 92 | 0
O=C(NC(=O)c1ccccc1O)c1ccccc1O | 97 | 79 | 0
c1ccc(N2CCN(c3cc(-c4cccnc4)nc(-c4ccncc4)n3)CC2)nc1 | 99 | 22 | 22
CCCc1ccc(NC(=O)c2ccc(CN3CCCN(CC4CCCCC4)CC3)cc2)cc1.O=C(O)C(F)(F)F | 95 | 41 | 49
Cc1ccc(C)c(CN2CCC(CNC(=O)c3cc4ccc5cccnc5c4[nH]3)CC2)c1 | 95 | 10 | 25
Cc1ccc(O)c(Nc2c3c(c(C#N)c4nc5ccccc5n24)CCC3)c1 | 85 | 2 | 7
O=C(Cc1ccsc1)NCC(c1ccccc1Cl)c1c[nH]c2ccccc12 (stereo not given) | 86 | 71 | 0
Cc1ccc(NC(=O)c2ccc3ncccc3c2)cc1OC1CCN(C(C)C)C1.O=C(O)C(F)(F)F (stereo not given) | 95 | 37 | 12
O=c1cc(NCCCNCc2cc(Cl)c(Cl)cc2Cl)[nH]c2ccccc12 | 93 | 20 | 7
CCn1c(Sc2ccc([N+](=O)[O-])c(C#N)c2)nnc1-c1ccc(Cl)cc1 | 93 | 7 | 2
Cc1cc(N(C)C)nc(Nc2ccc(NC(=O)c3c(F)cccc3Cl)cc2)n1 | 90 | 36 | 15
CS(=O)(=O)c1ccc(-c2cnc(N)c(-c3cccc(O)c3)c2)cc1 | 98 | 97 | 48
CCCCN(CCCC)CCCN(CCCN(CCCC)CCCC)c1cc(C)nc(Nc2ccc3cc(Br)ccc3c2)n1.Cl | 100 | 99 | 52
CCOC(=O)c1cnc2c(C(F)(F)F)cccc2c1Nc1ccc(O)cc1 | 96 | 67 | 0
CN1CCCC(CN2CCN(Cc3ccc(-c4ccc(-c5nc6ccccc6[nH]5)s4)cc3)CC2)C1.O=C(O)C(F)(F)F (stereo not given) | 100 | 100 | 57
CCc1ccc(CN2CCC(NC(=O)c3ccc(-c4ccccc4F)s3)CC2)cc1.O=C(O)C(F)(F)F | 80 | 12 | 35

Compound | Inhibition (Plasmodium falciparum [1]) [%] | Inhibition (Plasmodium falciparum [2]) [%] | Inhibition (HepG2) [%]
OC(CNc1ccnc(Nc2ccc(Cl)cc2)n1)c1ccccc1C(F)(F)F (stereo not given) | 98 | 28 | 22
CCN(CC)CCOc1ccc(C(O)(C#CC(O)(c2ccccc2)c2ccc(OCCN(CC)CC)cc2)c2ccccc2)cc1 (stereo not given) | 99 | 99 | 81
COc1ccc(CC2(c3ccc(F)cc3)N=C(N)N(CCCc3ccc4c(c3)OCO4)C2=O)cc1.O=C(O)C(F)(F)F (stereo not given) | 98 | 97 | 60
Cc1cc(NCC(c2ccccc2)c2ccccc2)nc(NCC2CCCCC2)n1 | 100 | 93 | 12
CN(C)[C@@H]1C(O)=C(C(N)=O)C(=O)[C@@]2(O)C(O)=C3C(=O)c4c(O)ccc(C#Cc5ccccn5)c4C[C@H]3C[C@@H]12.Cl | 92 | 75 | 17
COc1cc(-n2cnc3cc(-c4ccc([N+](=O)[O-])cc4)sc3c2=O)ccc1OCCN1CCCC1.O=C(O)C(F)(F)F | 97 | 79 | 44
CCN(CC)CCN(Cc1ccc(-c2ccc(C(F)(F)F)cc2)cc1)C(=O)Cn1c(CCc2ccc(F)c(F)c2)nc(=O)c2ccccc21.O=C(O)C(O)C(O)C(=O)O | 99 | 62 | 31
COCCNC(=O)C1CCN(C(c2ccc(Cl)cc2)c2ccc(Cl)cc2)CC1 | 86 | 73 | 3
CC(C)Cn1cc(C2CCN(CCN3CCC(CNC(=O)c4ccc(-c5ccc(C#N)cc5)cc4)CC3)CC2)c2ccccc21 | 100 | 98 | 28
COc1ccc2ncc(F)c(CCN3CC(O)C(CNCc4ccc5ccccc5c4)C3)c2n1.Cl (stereo not given) | 100 | 78 | 57
Cc1cc(N)nc2ccc(-c3ccc(CN)cc3)cc12 | 100 | 93 | 4
Cc1nc(C)c(-c2ccc(-c3ccc(F)cc3)cc2)c(O)c1Br | 94 | 52 | 12
CN(C1CCC(NC(=O)/C=C/c2ccccc2)CC1)C1CC2(CCN(C(=O)OC(C)(C)C)CC2)c2ccccc21 (stereo not given) | 95 | 95 | 16
CCCCCc1ccc(N2C(N)=NC(N)=NC2(C)C)cc1.Cl | 95 | 1 | 59
Cc1[nH]c(C)c(-c2ccc(OCc3cc(C(F)(F)F)cc(C(F)(F)F)c3)nc2)c(=O)c1Br | 98 | 96 | 28
NC1CCN(Cc2cccc(-c3ccc(-c4nc5cc(F)ccc5[nH]4)cc3)c2)C1.O=C(O)C(F)(F)F (stereo not given) | 99 | 99 | 24
COc1ccc(CNCc2ccc(F)cc2)cc1-c1ccc(S(=O)(=O)NCCN2CCCC2)cc1.O=C(O)C(F)(F)F | 91 | 25 | 38
O=C(O)C(F)(F)F.O=S(=O)(NCCN1CCCC1)c1ccc(-c2cccc(CNCCc3cccs3)c2)s1 | 99 | 44 | 39
Cc1nc2ccc([N+](=O)[O-])cc2c(=O)n1OCc1ccccc1 | 98 | 0 | 2
COc1ccc(-c2ccc(NC(=O)c3ccccc3)cc2)cc1CN1CCCN(C)CC1.O=C(O)C(F)(F)F | 92 | 17 | 24
